An excerpt weighted towards active compounds, which were near 11% of everything screened.
ALDH1A1 inh: qHTS Assay for Inhibitors of Aldehyde Dehydrogenase 1 (ALDH1A1). Purified ALDH1A1, NADH fluorescence, propionaldehyde substrate. Aldehyde dehydrogenase 1A1 (Homo sapiens), P00352. Potency, µM (titrated, usually from 75.3 µM), for the others: at the highest dose activity, negative = inhibition, usual class: inhibitors. 220,000 tested, 7.3% active; active = well fitted inhibition curve with a large enough effect, not every such curve was filed as active; inconclusive = small, poorly fitted or top-dose-only effect, or another doubt; inactive = no such curve, though single readings can be large or run the other way;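 also: potency is read from the fitted curve at half-maximal effect; plate controls were no enzyme wells and a reference inhibitor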
HPGD block: qHTS Assay for Inhibitors of HPGD (15-Hydroxyprostaglandin Dehydrogenase). 15-hydroxyprostaglandin dehydrogenase [NAD(+)] (Homo sapiens), P15428. purified HPGD, NADH fluorescence kinetic, PGE2 substrate. Potency, µM, for the others: at the highest dose activity change, negative = inhibition, actives largely listed as inhibitors. 150,000 tested, 4.3% active. AID 894, 2007; active = well fitted inhibition curve with a large enough effect, not every such curve was filed as active; inconclusive = small, poorly fitted or top-dose-only effect, or another doubt; inactive = no such curve, though single readings can be large or run the other way; also: potency is read from the fitted curve at half-maximal effect
Target sequence (P15428 whole entry, looked up): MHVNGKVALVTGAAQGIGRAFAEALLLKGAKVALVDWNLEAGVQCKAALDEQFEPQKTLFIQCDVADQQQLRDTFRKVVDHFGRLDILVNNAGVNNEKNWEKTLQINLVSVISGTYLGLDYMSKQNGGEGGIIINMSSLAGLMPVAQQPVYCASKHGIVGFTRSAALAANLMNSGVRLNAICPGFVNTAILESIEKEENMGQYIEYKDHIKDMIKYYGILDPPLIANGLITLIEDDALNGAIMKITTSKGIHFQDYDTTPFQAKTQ
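NADH formation kinetics: reaction with 30 uM PGE2 and 1 mM NAD+ (final), 20 nM enzyme, Tris-HCl pH 8 with Tween 20, after 15 min compound preincubation at room temperature. Fluorescence change, last versus first of five reads.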
IMPase Li cell: qHTS Assay for Identifying the Cell-Membrane Permeable IMPase Inhibitors: Potentiation with Lithium | CHO-M1 cells, IP1 TR-FRET (IP-One), carbachol + lithium | Potency, µM (doses to about 59.4 µM), inactives show at the highest dose activity, negative = IMPase inhibition, usual class: inhibitors | 210,000 tested, 0.35% active;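 also: IP1 builds up when IMPase is blocked and the TR-FRET signal falls; potency is read from the fitted curve at half-maximal effect; plate controls were basal vehicle for no effect and high inhibitor control for full effect; nearly all actives have a fitted effect of over 50% in size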
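Steps: plate 2000 CHO-M1 cells per well and culture 16–30 h; add compound and lithium; incubate 30 min, 37C; add d2-IP1 tracer and Eu cryptate anti-IP1 antibody in lysis buffer; read after 10 min at room temperature.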
IMPase inh: qHTS Assay for Identifying the Cell-Membrane Permeable IMPase Inhibitors; Inositol monophosphatase 1 (Rattus norvegicus), P97697; CHO-M1 cells, IP1 accumulation, HTRF TR-FRET ratio; inhibition (IP1 accumulation), % at 46.1 µM; 120,000 tested, under 10 active; AID 901, 2007; active = well fitted curve in the direction sought with a large enough effect in the signal ratio, not every such curve was filed as active; inconclusive = small, poorly fitted or top-dose-only effect, or a change in a side signal; inactive = no such curve, though single readings can be large or run the other way; the % refers to the signal ratio;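 also: cells stimulated with carbachol in lithium chloride buffer; plate controls were DMSO basal wells for no effect and reference inhibitor wells for full effect; higher means more IMPase inhibition seen as more IP1 and lower FRET ratio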
Target sequence (P97697 whole entry, looked up): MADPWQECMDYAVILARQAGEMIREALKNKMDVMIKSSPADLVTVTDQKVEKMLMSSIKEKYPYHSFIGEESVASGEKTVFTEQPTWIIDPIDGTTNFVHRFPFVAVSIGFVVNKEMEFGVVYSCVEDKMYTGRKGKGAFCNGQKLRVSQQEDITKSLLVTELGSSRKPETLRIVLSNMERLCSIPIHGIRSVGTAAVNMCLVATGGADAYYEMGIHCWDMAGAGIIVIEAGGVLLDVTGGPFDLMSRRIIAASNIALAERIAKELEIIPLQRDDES
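Elevated IP1 in lysates lowers TR-FRET signal (665/620 ratio and 620 channel reported). Cells were CHO-M1, given carbachol (50 uM as added) plus 50mM LiCl, pH 7.4, 30 min, 37C; compounds titrated up to 46 uM; AC50 by Hill equation.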
NPSR antagonist: qHTS Assay for Antagonists of the Neuropeptide S Receptor: cAMP Signal Transduction; Q6W5P4; CHO-NPSR cells, cAMP TR-FRET, antagonist mode; Potency, µM (top dose mostly 38.3 µM), without a hit: at the top dose activity change, negative = inhibition, actives largely listed as inhibitors; 220,000 tested, 1% active; also: potency is read from the fitted curve at half-maximal effect; nearly all actives have a fitted effect of over 50% in size
PNC inhibitor: High Content Assay for Compounds that inhibit the Assembly of the Perinucleolar Compartment; 140,000 tested, 3.1% active; activity change (PNC), negative = inhibition, % at 10 µM; PC3M PTB-GFP, PNC prevalence imaging, 16 h; active compounds read low;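 active = readout at or below -70, meaning at least 70% loss of cells showing the perinucleolar compartment, a nuclear body marking cancer cells; inconclusive = readout between -30 and a set limit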;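 also: plate controls were DMSO wells for no effect and camptothecin positive control wells for full effect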
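Read-out is percentage of cells bearing a perinucleolar compartment, from automated 20x imaging of fixed, Hoechst-stained PC3M PTB-GFP cells. Cells were seeded 4 h, then exposed 16 h to compound (23 nl of library stock) in duplicate plates.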
* marks the source's active call; other numbers are inactive results; u = inconclusive; x = no result shown; ! = not active in a repeat; [ ] = dose if it differs, or a comment. Unless noted, calls follow the shape of the dose curve; as a rule, active = well fitted curve in the direction sought with a large enough effect; inconclusive = small, poorly fitted or top-dose-only effect, or another doubt; inactive = no such curve, though single readings can be large; an effect the other way counts as inactive or inconclusive. Unless noted, % is scaled to controls: 0 for no effect and ±100 for the full control effect.

SMILES	ALDH1A1 inh	HPGD block	IMPase Li cell	IMPase inh	NPSR antagonist	PNC inhibitor
Cc1cc(S(=O)(=O)N(C)CCc2ccccc2)ccc1-n1cnnn1	u	x	x	11.1	0.4%[46.1 µM]	35.7
Cc1ccc(-c2cc(C(F)F)n3ncc(C(=O)N4CCN(c5cccc(C)c5C)CC4)c3n2)cc1	u	-22.3%	-0.8%[38.3 µM]	17.5	u	-20.3
CC1CC(=O)C2=C(C1)Nc1ncnn1C2c1ccccc1 (centres undefined)	17.8µM*	-24.9%	27.9%[38.3 µM]	14.2	-7.5%[46.1 µM]	-1.1
COc1ccc(CCNC(=S)NC(=O)c2ccccc2)cc1OC	u	25.1µM*	15.2%[38.3 µM]	0.5	-8.7%[46.1 µM]	-100.5*
O=C1CC(N2CCC(c3nc4ccccc4[nH]3)CC2)C(=O)N1c1cccc(F)c1 (centres undefined)	11.2µM*	x	1.4%	x	-3.6%	x
CCC(=O)NC(=S)Nc1ccc(-c2nc3ccccc3s2)cc1	0.1%	-2.4%	11.2µM*	2.1	-3.8%[46.1 µM]	-7.4
Cc1cc(NC(=O)CSc2n[nH]c(N)n2)no1	6.6%	x	-3.8%	x	9.8%	x
Cc1ccc(-c2nnc(N)s2)cc1	u	-29.9%	3.7%	x	9.6%	35.0
O=C(NC1CCCCC1)C(c1ccc2ncccc2c1)N(Cc1ccccc1)C(=O)c1cccs1 (centres undefined)	u	-5.5%	0.4%	3.6	u	38.3
CCOC(=O)C1CCCN(C(=O)c2cc(-c3ccc(C)cc3)on2)C1 (centres undefined)	-8.4%	15.8µM*	12.4%[38.3 µM]	5.6	-14.5%[46.1 µM]	4.8
O=C(/C=C/c1ccc(Cl)cc1Cl)NCCSCc1ccccc1	-9.8%	14.1µM*	7.1%	x	-44.7%	u
N#CC(=C(\N)Sc1ccccc1N)/C(C#N)=C(/N)Sc1ccccc1N	x	8.91µM*	8.1%	x	u	x
COc1ccc(-c2noc(C(=O)NCc3ccccc3Cl)n2)cc1OC	-5.1%	x	15.2%	x	0.1%	x
CC(=O)N(/N=C1\Sc2ccccc2C1=O)c1cccc(C)c1	u	3.55µM*	52.6%[38.3 µM]	17.1	-16.8%[46.1 µM]	u
FC(F)Sc1ccc(NC(=S)NCc2ccccc2)cc1	u	x	23.5%	x	-30.0%	x
O=C(NCc1ccc(Cl)cc1)C(=O)NCC(c1ccco1)N1CCOCC1 (centres undefined)	15.6%	-1.0%	-5.4%	8.0	8.7%	-24.0
COc1cc(=O)n2c(n1)SCCC2	-0.3%	-5.3%	-3.8%[38.3 µM]	4.9	1.3%[46.1 µM]	60.4
CC(=O)c1cnc2c(-c3cccc(Br)c3)cnn2c1C	18.1%	-9.8%	-1.6%	x	11.5%	-12.9
CCn1c(SCC(=O)Nc2sc3c(c2C#N)CCCC3)nnc1-c1ccco1	9.9%	-4.7%	39.4%[38.3 µM]	-5.8	-14.7%[46.1 µM]	0.0
Cc1cc(C)c(N2C(=NC(=O)CCCC(=O)O)SC3CS(=O)(=O)CC32)c(C)c1 (centres undefined)	4.8%	-7.7%	-2.4%[38.3 µM]	-8.5	-7.1%[46.1 µM]	u
Nc1nonc1C(=O)N/N=C/c1ccc(-c2ccc(Cl)c(C(=O)O)c2)o1	3.98µM*	x	-7.0%	x	-25.6%	x
Cc1cc(=O)c2ccc3ccccc3c2[nH]1	u	u	16.2%[38.3 µM]	-4.8	7.6%[46.1 µM]	-23.8
CCSc1nnc(NC(=O)c2cccnc2Cl)s1	25.1µM*	-9.6%	-0.3%	10.3	-11.1%[46.1 µM]	-14.1
Cc1ccc(Cl)cc1N1CCN(C(=O)CSc2nnc3n2C(C)(C)Cc2ccccc2-3)CC1	u	-8.3%	23.3%	13.9	u	-21.5
Cc1ccsc1C(=O)NNC(=S)NCC(C)C	1.4%	-9.0%	35.8%[38.3 µM]	9.6	-6.7%[46.1 µM]	14.4
SMILES	ALDH1A1 inh	HPGD block	IMPase Li cell	IMPase inh	NPSR antagonist	PNC inhibitor
C=CCn1c(C(C)NC(=O)c2ccccc2C)n[nH]c1=S (centres undefined)	7.6%	-8.2%	-8.8%	x	8.1%	24.9
C=CCn1c(SCC(=O)c2ccccc2)nnc1-c1ccc2c(c1)OCO2	25.1µM*	5.62µM*	16.2%[38.3 µM]	-1.1	-16.0%[46.1 µM]	-27.0
O=C(COc1ccc(S(=O)(=O)N2CCc3ccccc32)cc1Cl)NCc1ccccn1	14.1µM*	-4.9%	26.9%[38.3 µM]	-18.1	-20.2%[46.1 µM]	u
COC(=O)C1=C(C)NC(=O)NC1c1ccc(-c2ccc(Cl)cc2)o1 (centres undefined)	11.2µM*	x	10.3%	x	27.8%	x
CC(C)(C)C1CCc2onc(C(=O)N3CCOCC3)c2C1 (centres undefined)	25.1µM*	-16.2%	32.2%[38.3 µM]	u	-8.9%[46.1 µM]	-10.1
Cn1c(Sc2ccc(C(=O)O)cc2[N+](=O)[O-])nnc1-c1ccccc1	7.4%	x	0.7%	x	7.1%	x
O=C(O)c1cnc(-c2ccccc2)nc1-c1ccccc1	5.7%	x	-2.7%	x	-7.9%	x
O=C(CC1C(=O)NCCN1CC1CCCCC1)NCc1ccc(Cl)cc1 (centres undefined)	20µM*	x	6.7%	x	-10.1%	x
Cc1cc(NS(=O)(=O)c2ccc(NC(=O)C(C)N3C(=O)c4ccccc4C3=O)cc2)nc(C)n1 (centres undefined)	10.3%	1.3%	0.1%[38.3 µM]	8.8	0.3%[46.1 µM]	u
COc1ccccc1NS(=O)(=O)c1ccc(Cl)c(NC(=O)C(C)N2C(=O)c3ccccc3C2=O)c1 (centres undefined)	17.8µM*	-8.9%	3.3%	x	-9.8%	29.1
CCOC(=O)c1oc2ccccc2c1CSc1nnnn1-c1ccccc1	6.31µM*	-12.8%	2.0%[38.3 µM]	6.9	-24.1%[46.1 µM]	-7.3
CC1CCN(C(=O)c2ccc(S(=O)(=O)Cc3cccc(F)c3)c([N+](=O)[O-])c2)CC1	25.1µM*	-25.1%	2.1%	x	4.2%	6.8
S=c1nc(-c2cc(Cl)ccc2Cl)[nH][nH]1	6.31µM*	x	-17.1%	x	-14.7%	x
CCN(CC)c1ccc(/C=c2\sc3nc4ccccc4n3c2=O)c(O)c1	u	x	-5.4%	x	-18.7%	x
CCCCCC(=O)NC(Cc1ccc(OC)c([N+](=O)[O-])c1)C(=O)O (centres undefined)	12.6µM*	x	-9.7%	x	23.9%	x
CCCN1C(=O)/C(=C/c2ccncc2)SC1=S	10µM*	-12.5%	9.1%	x	2.8%	u
CC1=C(/C=C/C(C)=C/C=C/C(C)=C/C(=O)Nc2ccc(O)cc2)C(C)(C)CCC1	20µM*!	-9.2%	7.1%	11.4	-21.0%[46.1 µM]	x
O=C(CN1C(=O)CCS(=O)(=O)c2ccccc21)Nc1ccc2c(c1)OCCO2	10.1%	-9.5%	-0.4%	1.2	3.6%[46.1 µM]	-100.0*

From PubChem
